Data on 25 compounds can be found in PubChem BioAssay.

The subject of assay [1] is XIP peptide (Xip251-270) binding. Description: XIP fragment 251-270 binding compounds – biochemical, small-molecule microarray, fluorescence 635/667 nm, 0.1 µg/mL protein, primary screen (AID 1182). Particulars: fluorescent protein binding, 635 nm, higher = more signal, called active from +8 up or from −8 down.
Assay [2] deals with XIP peptide (Xip251-270). Put plainly: compounds binding XIP fragment 251-270 – biochemical, small-molecule microarray, fluorescence 635/667 nm, 0.5 µg/mL protein, primary screen (AID 1183). As to conditions: fluorescence 635 nm, higher = more signal.
Assay [3] in a line: blood-stage malaria parasite viability loss – strain 3D7, DAPI fluorescence, 100 nL, primary screen (AID 1184).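 Further: parasites grown inside human red blood cells in medium with human serum.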 Particulars: P. falciparum 3D7 growth, 3 d, higher = more signal.
The target in assay [4] is Homeobox protein Hox-A13 (Mus musculus) (UniProt Q62424). Description: disruptors of Hoxa13 oligonucleotide interaction – biochemical, fluorescence polarization, labeled oligonucleotide, primary screen (AID 1185). As to conditions: Hoxa13:DNA binding, 15 min, higher = more signal, called active from +8 up or from −8 down.
Sequence of Homeobox protein Hox-A13 (Mus musculus) (Q62424 whole entry, looked up): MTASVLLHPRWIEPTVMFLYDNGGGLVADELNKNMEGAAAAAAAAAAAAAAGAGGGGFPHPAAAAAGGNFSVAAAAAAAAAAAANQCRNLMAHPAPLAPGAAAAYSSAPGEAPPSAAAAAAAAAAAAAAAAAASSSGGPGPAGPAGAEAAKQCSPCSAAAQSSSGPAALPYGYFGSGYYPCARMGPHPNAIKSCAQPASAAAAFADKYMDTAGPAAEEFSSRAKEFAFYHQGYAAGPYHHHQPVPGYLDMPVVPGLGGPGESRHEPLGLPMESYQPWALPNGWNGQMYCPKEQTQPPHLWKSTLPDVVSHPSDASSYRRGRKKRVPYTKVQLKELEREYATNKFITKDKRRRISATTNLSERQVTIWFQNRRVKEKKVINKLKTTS
Assay [5] in a line: blockers of DNA damage checkpoint Chk1 activation – imaging, HeLa, hydroxyurea, phospho-Chk1 antibody, percent positive cells, primary screen (AID 1186). Particulars: hydroxyurea-induced phospho-Chk1 immunofluorescence imaging, higher = more signal.
A short description of assay [6]: blockers of DNA damage checkpoint Chk1 activation – imaging, HeLa, hydroxyurea, phospho-Chk1 nuclear intensity, primary screen (AID 1187). Particulars: hydroxyurea-induced phospho-Chk1 immunofluorescence imaging, higher = more signal.

Activity calls are given as the source filed them. Unless noted, how the calls were made is not given here.

`COC(=O)[C@@]1(Cc2ccc(OC)cc2)[C@H]2c3cc(C(=O)N4CCCC4)n(Cc4ccc(OC(F)(F)F)cc4)c3C[C@H]2CN1C(=O)c1ccccc1`: the values for the composite z-score in assay [1] and in assay [2] were 0.931 (inactive) and 0.702, respectively. Moreover, the z-score was -1.29 in assay [3], -2.94 (inactive) in assay [4], 0.168 (inactive) in assay [5] and 0.569 (inactive) in assay [6].

Turning to `CC(C)C[C@@H]1NC(=O)[C@@]23C(=O)N[C@@H](Cc4ccccc4)C2[C@H](C)[C@@]2(C)O[C@H]2C3/C=C/C/C=C\CNC(=O)[C@@H](C)NC1=O` (stereo not given in full), the composite z-score in assay [1] was 0.772 (inactive); in assay [2], 0.649. Also, the z-score in assay [3] was -1.65; in assay [4], -4.91 (inactive); in assay [5], -0.674 (inactive); in assay [6], -0.734 (inactive).

Take `CO[C@H]1O[C@H](CO)[C@@H](OC(=O)c2ccc(Br)cc2)[C@@H]2OC(=O)[C@H](Cc3ccccc3)C/C=C/C[C@@H](Cc3ccccc3)C(=O)O[C@@H]12`: the composite z-score in assay [1] was -0.161 (inactive); in assay [2] it was 0.629. Further, the z-score is -0.949 in assay [3], -5.27 (inactive) in assay [4], -0.708 (inactive) in assay [5] and -1.06 (inactive) in assay [6].

For `COc1cc2c(cc1O)C(c1cccs1)N(Cc1sc3ccccc3c1Cl)CC2` (stereo not given), the composite z-score is 0.791 (inactive) in assay [1] and 0.867 in assay [2]. The z-score was -1.66 in assay [3], -1.54 (inactive) in assay [4], 0.326 (inactive) in assay [5] and 0.638 (inactive) in assay [6].

Turning to `CCOC(=O)C[C@H]1[C@H](OC(=O)c2ccccc2-c2ccccc2)[C@@H](NC(=O)c2ccccc2)c2cc(OCCCO)ccc2N1C(=O)c1ccccc1`, the results for the composite z-score in assay [1] and in assay [2] were -0.101 (inactive) and -0.127, respectively. Moreover, the z-score is -1.39 in assay [3], -4.85 (inactive) in assay [4], 0.972 (inactive) in assay [5] and 0.528 (inactive) in assay [6].

As to `CC(C)N1CC=CC23O[C@@H]4/C=C\CCCOC(=O)C4[C@H]2C(=O)N(CCCCCCO)[C@@H]3C1=O` (stereo not given in full), the composite z-score in assay [1] was 1.15 (inactive); in assay [2], -0.853. Further, the z-score in assay [3] is -0.064; in assay [4] it was -5.14 (inactive); in assay [5] it was -0.765 (inactive); in assay [6], -0.0806 (inactive).

Consider `COc1ccc(C(=O)Nc2cccc(CN3C(=O)[C@@]4(O[C@@H](CC(=O)N(CCO)Cc5ccccc5)[C@H]([Si](C)(C)c5ccc(OC)cc5)[C@H]4C)c4ccccc43)c2)cc1`, for which the results for the composite z-score in assay [1] and in assay [2] were 1.31 (inactive) and 0.442, respectively. In addition, the z-score in assay [3] is -2.54; in assay [4] it was -0.674 (inactive); in assay [5], -1.43 (inactive); in assay [6], -0.643 (inactive).

As to `COCCCNC(=O)[C@@]1(c2ccc([N+](=O)[O-])cc2)CC(=O)N(CC23CC4CC(CC(C4)C2)C3)[C@@H]1c1ccc(CO)cc1I`, the composite z-score in assay [1] is 1.15 (inactive); in assay [2], 0.383. In addition, the z-score in assay [3] is -1.13; in assay [4] it was -4.38 (inactive); in assay [5] it was 0.568 (inactive); in assay [6] it was 0.885 (inactive).

Regarding `CCOC(=O)C[C@H]1[C@H](OC(=O)c2ccc(-c3ccccc3)cc2)[C@@H](NC(=O)CC(C)C)c2cc(OCCCO)ccc2N1C(=O)c1ccccc1`, the figures for the composite z-score in assay [1] and in assay [2] were 0.22 (inactive) and -0.0545, respectively. In addition, the z-score was -0.419 in assay [3], -3.33 (inactive) in assay [4], -0.228 (inactive) in assay [5] and -0.0761 (inactive) in assay [6].

For `C=CCOC(=O)[C@H]1[C@@H]2C(=O)O[C@@H](c3ccccc3)[C@@H](c3ccccc3)N2[C@@H](c2ccc(OCCOC(=O)[C@H]3C[C@H]4C(=O)N[C@@H](CCCCNC(C)=O)C(=O)N4[C@H]3c3cccc(OCCO)c3)cc2)[C@]12C(=O)Nc1ccc(I)cc12`, the composite z-score was 0.996 (inactive) in assay [1] and 0.68 in assay [2]. Further, the z-score in assay [3] is -1.61; in assay [4], 2.36 (inactive); in assay [5], -0.138 (inactive); in assay [6], 0.239 (inactive).

Take `[N-]=[N+]=Nc1ccccc1C[C@]1(C(=O)NCc2ccccc2)COC(c2ccc(OCCCO)cc2)=N1`: the composite z-score in assay [1] is 0.261 (inactive); in assay [2], 0.651. Moreover, the z-score in assay [3] is -2.38; in assay [4], -5.36 (inactive); in assay [5] it was -0.364 (inactive); in assay [6], -0.571 (inactive).

On to `CC(C)C[C@@H]1NC(=O)[C@H]2C[C@@H](C(=O)NCCCCCN)[C@@H](c3cccc(OCCO)c3)N2C1=O`, for which the composite z-score in assay [1] was 1.35 (inactive); in assay [2] it was 0.853. Also, the z-score in assay [3] is 0.304; in assay [4], -3.68 (inactive); in assay [5], -0.242 (inactive); in assay [6], 0.0992 (inactive).

With `CN(C)CCCNC(=O)[C@@H]1c2ccccc2C(=O)N(C2CCCCC2)[C@H]1c1ccc(CO)cc1`, the composite z-score is 2.33 (inactive) in assay [1] and 0.834 in assay [2]. Besides, the z-score was -1.99 in assay [3], 1.8 (inactive) in assay [4], 0.208 (inactive) in assay [5] and 0.393 (inactive) in assay [6].

With `[N-]=[N+]=NCc1ccccc1[C@@H]1OC(c2ccc(OCCCO)cc2)=N[C@]1(Cc1ccccc1)C(=O)NCCN1CCOCC1`, the composite z-score in assay [1] was -0.256 (inactive); in assay [2], 0.77. Besides, the z-score in assay [3] was -2.2; in assay [4], -1.66 (inactive); in assay [5], -0.294 (inactive); in assay [6], -0.108 (inactive).

In the case of `CC(C)=CCCC(C)=CC(O)C1C=CC2C(=O)N(c3ccccc3)C(=O)C2N1Nc1ccccc1F` (stereo not given), the composite z-score was 0.0917 (inactive) in assay [1] and 0.546 in assay [2]. The z-score in assay [3] was 0.203; in assay [4], -3.38 (inactive); in assay [5], 0.0156 (inactive); in assay [6], 0.0908 (inactive).

For `COC(=O)[C@@]1(Cc2ccc(F)cc2)[C@H]2c3cc(C(=O)N4CCCC4)n(CC4CC4)c3C[C@H]2CN1C(=O)c1ccccc1`, the composite z-score in assay [1] is 1.84 (inactive); in assay [2], 0.245. Besides, the z-score is -1.36 in assay [3], -4.69 (inactive) in assay [4], 0.396 (inactive) in assay [5] and 0.0021 (inactive) in assay [6].

As to `[N-]=[N+]=NCc1ccccc1[C@H]1OC(c2ccc(OCCCO)cc2)=N[C@@]1(Cc1ccccc1)C(=O)NCCN1CCOCC1`, the values for the composite z-score in assay [1] and in assay [2] were 0.0723 (inactive) and 0.816, respectively. Besides, the z-score in assay [3] was -2.28; in assay [4], -0.974 (inactive); in assay [5] it was -0.0389 (inactive); in assay [6], 0.306 (inactive).

As for `CN1C=C(C(=O)OCCS(C)(=O)=O)C(C(=O)OCCS(C)(=O)=O)=CC(c2ccc(CO)cc2)=CC1c1cccs1` (stereo not given), the composite z-score is 0.514 (inactive) in assay [1] and 0.496 in assay [2]. Also, the z-score is -2.58 in assay [3], -5.46 (inactive) in assay [4], -0.163 (inactive) in assay [5] and -0.265 (inactive) in assay [6].

In the case of `COCCOC(=O)N1C(=O)[C@@]2(c3cc(C#CCC(C(=O)OC)C(=O)OC)ccc31)[C@H](c1ccc(OCCO)cc1)N1[C@H](c3ccccc3)[C@H](c3ccccc3)OC(=O)[C@H]1[C@@H]2C(=O)Nc1nc2ccccc2s1`, the composite z-score in assay [1] was 0.0047 (inactive); in assay [2], 0.59. Moreover, the z-score in assay [3] was -0.512; in assay [4] it was 2.1 (inactive); in assay [5] it was -0.365 (inactive); in assay [6], -0.632 (inactive).

As to `CN(C)CCCCCCNC(=O)[C@@H]1C[C@@H]2C(=O)N[C@@H](CCCCN)C(=O)N2[C@@H]1c1ccc(O)cc1`, the composite z-score is 0.802 (inactive) in assay [1] and 0.753 in assay [2]. Besides, the z-score in assay [3] is -1.02; in assay [4] it was -1.14 (inactive); in assay [5], 0.291 (inactive); in assay [6], 0.481 (inactive).

As for `O=C(O)[C@@H]1C[C@@H]2C(=O)N3CCC[C@H]3C(=O)N2[C@@H]1c1cccc(OCCO)c1`, the results for the composite z-score in assay [1] and in assay [2] were 2 (inactive) and 0.932, respectively. The z-score was -0.382 in assay [3], -2.19 (inactive) in assay [4], 0.299 (inactive) in assay [5] and -0.0384 (inactive) in assay [6].

Turning to `CC(=O)NCCCC[C@@H]1NC(=O)[C@@H]2C[C@H](C(=O)NCCCCCCN)[C@H](c3cccc(OCCO)c3)N2C1=O`, the composite z-score in assay [1] was 1.15 (inactive); in assay [2], 0.635. Further, the z-score in assay [3] is 1.42; in assay [4], -3.35 (inactive); in assay [5], 0.391 (inactive); in assay [6] it was 0.388 (inactive).

For the compound `C=C[C@@H](OC)[C@H](OC(=O)Nc1ccc(SC)cc1)c1ccc(OCCO)cc1`, the composite z-score in assay [1] is -0.302 (inactive); in assay [2], 0.709. The z-score was 0.0419 in assay [3], -5.58 (inactive) in assay [4], -0.0838 (inactive) in assay [5] and 0.168 (inactive) in assay [6].

Turning to `C=CCC(OC(C)=O)[C@@H]1[C@@H](N(Cc2cccc3ccccc23)C(=O)c2ccc(-c3ccccc3)cc2)c2cc(OCCCO)ccc2N1C(=O)c1ccc(-c2ccccc2)cc1` (stereo not given in full), the results for the composite z-score in assay [1] and in assay [2] were -0.303 (inactive) and -0.811, respectively. For the same compound, the z-score is 0.579 in assay [3], -1.17 (inactive) in assay [4], 0.492 (inactive) in assay [5] and 0.0424 (inactive) in assay [6].

On to `O=C1C2C=CC(C(O)c3cccc(O)c3)N(Nc3ccccc3)C2C(=O)N1c1ccccc1` (stereo not given), for which the composite z-score is -0.234 (inactive) in assay [1] and 0.214 in assay [2]. Moreover, the z-score in assay [3] was -0.267; in assay [4], -1.18 (inactive); in assay [5], 0.293 (inactive); in assay [6], 0.126 (inactive).
